About 79,000 compounds went through this panel and 15% of them were active in at least one assay; those are over-represented in the sample as a whole. Calls of active or inactive are those of the source. Rule as the data show it: active = growth inhibition above about 70%; inactive = the rest.
Key:
[1] = NCI Yeast Anticancer Drug Screen. Data for the rad52 strain (AID 147);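 also: 0% = growth of vehicle-treated control cultures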; conditions: S. cerevisiae rad52 mutant growth inhibition, hits give high values
How it was run: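 Read-out: growth inhibition versus vehicle-treated controls. Cells were a DNA repair-deficient yeast strain treated with compounds.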

[2] = NCI Yeast Anticancer Drug Screen. Data for the wt1 strain (AID 149);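 also: 0% = growth of vehicle-treated wt1 cultures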; conditions: S. cerevisiae wt1 strain (SPY 50644) growth inhibition, hits give high values
How it was run: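 Growth inhibition read against vehicle controls after compound exposure of the wt1 yeast strain.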

[3] = NCI Yeast Anticancer Drug Screen. Data for the rad50EPP+ strain (AID 151);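 also: 0% = growth of vehicle-treated control cultures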; conditions: S. cerevisiae rad50 mutant strain, hits give high values
How it was run: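 Growth inhibition read against vehicle controls in rad50EPP+ yeast, a strain altered in DNA damage repair, after compound exposure.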

[4] = NCI Yeast Anticancer Drug Screen. Data for the mgt1 strain (AID 153); conditions: S. cerevisiae mgt1 mutant growth inhibition, hits give high values
How it was run: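 mgt1 yeast grown with test compound; read-out is growth inhibition versus vehicle-treated cultures.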

[5] = NCI Yeast Anticancer Drug Screen. Data for the rad50 strain (AID 155);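 also: 0% = growth of vehicle-only cultures of the same strain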; conditions: S. cerevisiae rad50 strain growth inhibition, hits give high values
How it was run: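 Readout: growth inhibition relative to vehicle-treated cultures. Compound exposure was carried out in a genetically defined yeast strain deficient in DNA damage repair.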

[6] = NCI Yeast Anticancer Drug Screen. Data for the mec2-1 strain (AID 157); conditions: S. cerevisiae mec2-1 strain, hits give high values
How it was run: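 Yeast mec2-1 mutant treated with compound. Readout: growth inhibition vs vehicle controls.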

[7] = NCI Yeast Anticancer Drug Screen. Data for the rad14 strain (AID 159);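 also: 0% = growth of vehicle-treated control cultures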; conditions: S. cerevisiae rad14 strain growth inhibition, hits give high values
How it was run: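 Growth inhibition vs vehicle controls; genetically altered yeast strain (DNA damage repair defect) treated with test compounds.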

[8] = at 5.0 µM (retest, dose inferred, filed as 0.5)
[9] = at 50.0 µM (retest, dose inferred, filed as 5.0)

Measured: growth inhibition

COC(=O)C1=C(C(=O)OC)C2(C)C=CC1O2 (stereo unspecified)
active: [1]; at 33.0 µM 70% | [1]; at 100.0 µM 91% | [2]; at 100.0 µM 93% | [4]; at 100.0 µM 86% | [5]; at 33.0 µM 72% | [5]; at 50.0 µM 81.2% | [5]; at 100.0 µM 91% | [6]; at 50.0 µM 86.8% | [6]; at 100.0 µM 87% | [7]; at 100.0 µM 87%
inactive: [1]; at 1.2 µM -1% | [1]; at 3.7 µM -4% | [1]; at 11.0 µM 21% | [2]; at 1.2 µM 0% | [2]; at 3.7 µM 7% | [2]; at 11.0 µM 30% | [2]; at 33.0 µM 62% | [3]; at 1.2 µM -11% | [3]; at 3.7 µM -34% | [3]; at 11.0 µM -12% | [3]; at 33.0 µM 20% | [3]; at 100.0 µM 19% | [4]; at 1.2 µM -4% | [4]; at 3.7 µM -9% | [4]; at 11.0 µM -3% | [4]; at 33.0 µM 32% | [5]; at 1.2 µM -15% | [5]; at 3.7 µM -13% | [5]; [8] -135% | [5]; at 11.0 µM 7% | [5]; [9] 53% | [6]; at 1.2 µM -2% | [6]; at 3.7 µM -1% | [6]; [8] -43% | [6]; at 11.0 µM 1% | [6]; at 33.0 µM 26% | [6]; [9] 43% | [7]; at 1.2 µM 1% | [7]; at 3.7 µM 15% | [7]; at 11.0 µM 17% | [7]; at 33.0 µM 33%

Reference: PubChem BioAssay (NCI)
